# SW480 rereplic = inducers of DNA re-replication in SW480 colon cancer cells; SW480 DNA re-replication, Hoechst DNA content imaging, 48 h; Potency, µM (doses to about 46.1 µM), for inactives: at the highest dose re-replication activation, most hits filed as activators; 340,000 compounds, 1.8% hits; AID 624297; further: % of control where 0% means no effect; nearly all actives have a fitted effect of over 55% in size
#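 Image-based read-out: total Hoechst fluorescence of nuclei (405 nm excitation, 500-530 nm emission), with hits raising the fraction of high-intensity nuclei. SW480 colon cells incubated 48 hr with compounds at 37 C.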
# KB-V1 MDR tox = kills drug-selected multidrug resistant KB-V1 cells; KB-V1 MDR cells viability, CellTiter-Glo, 72 h; Potency, µM (series often up to 46.1 µM), most hits filed as cytotoxic; 400,000 compounds, 3.4% hits; further: on the % scale 0 is the no-effect control and ±100 the full control effect; nearly all actives have a fitted effect of over 60% in size
#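 qHTS viability screen in drug-selected KB-V1 MDR cells: 72 h compound treatment at 37 degrees C, ATP luminescence end point.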
# KB-3-1 cytotox = KB-3-1 parental cell cytotoxicity; AID 1347075; 400,000 compounds, 1.4% hits; KB-3-1 viability, CellTiter-Glo ATP luminescence, 72 h; Potency, µM (doses to about 46.1 µM), actives largely listed as cytotoxic; further: on the % scale 0 is the no-effect control and ±100 the full control effect; nearly all actives have a fitted effect of over 60% in size
#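 Screening of KB-3-1 cells (DMEM, 10% FBS, phenol-red free) ran from lowest to highest compound concentration; after 72 h at 37 °C viability was read luminescently and curves fitted.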
# MCF10A rereplic = induces DNA re-replication in MCF 10a normal breast cells; AID 624296; MCF 10A DNA re-replication, Hoechst nuclear intensity, 48 h; 350,000 compounds, 2.9% hits; Potency, µM (titrated, usually from 46.1 µM), for inactives: at the highest dose activity, positive = re-replication, hits mostly activators; further: % of control where 0% means no effect; nearly all actives have a fitted effect of over 50% in size
# HT1080-NT tox = kills 2HG-producing HT-1080-NT fibrosarcoma cells | HT-1080-NT fibrosarcoma viability, CellTiter-Glo ATP luminescence, 48 h | Potency, µM (top dose mostly 46.1 µM), without a hit: top-dose activity, negative = less viability, actives largely listed as cytotoxic | 360,000 compounds, 1.6% hits | AID 686970;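 further: NT is the 2HG producing partner of a matched IDH1 knockdown line; 0% = DMSO-treated cells and -100% = media-only wells without cells; nearly all actives have a fitted effect of over 55% in size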
#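 Read-out is CellTiter-Glo luminescence after 10 minutes at room temperature, following 48 hours' compound treatment of HT-1080-NT cells (750 cells/well, RPMI, 5% FBS, 37 degrees C).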
# HT1080 IDH1KD tx = kills HT-1080 cells with IDH1 knockdown. HT-1080 IDH1 knockdown viability, ATP luminescence, 48 h. Potency, µM (top dose mostly 46.1 µM), for the others: at the highest dose activity, negative = toxicity, actives largely listed as cytotoxic. 360,000 compounds, 2% hits. AID 686971;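 further: 0% = DMSO wells and -100% = cell-free medium wells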
#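 In this qHTS, HT-1080 cells depleted of IDH1 are exposed for 48 h at 37 °C to compound titrations. Toxicity is scored from CellTiter-Glo luminescence, with DMSO as full viability and medium alone as none.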
# * hit, by the source's call; i = inactive; u = inconclusive; x = no result shown; [ ] = dose if it differs, or a comment. This is a sample that favours compounds with a hit; in the whole collection about 7.9% have one here. The call rests on the fitted dose curve; in most records, active means well fitted curve in the direction sought with a large enough effect; inconclusive means small, poorly fitted or top-dose-only effect, or another doubt; inactive means no such curve, though single readings can be large; an effect the other way counts as inactive or inconclusive. Potency means the concentration at half of the fitted maximal effect.
SMILES,SW480 rereplic,KB-V1 MDR tox,KB-3-1 cytotox,MCF10A rereplic,HT1080-NT tox,HT1080 IDH1KD tx
COc1ccc(OC)c(NC(=O)c2cccn2-c2nnc(N3CCCCC3)s2)c1,x,i,i,x,x,x
O=C(C1CCN(Cc2ccc(F)cc2)CC1)N(CCc1ccccc1)Cc1ccccc1,-75%,i,16µM*,u,-30%,-28%
CCC1(c2ccc(F)cc2)NC(=O)N(CC(=O)Nc2ccc(N3CCCCC3)cc2)C1=O (stereo not given),1%,23µM*,i,1%,-7%,-6%
CCCCS(=O)(=O)Nc1ccc2c(c1)ncn2C1CCCCC1,3%,u,i,23µM*,8%,8%
CC(C)(C)[C@]1(O)CCN2CC3c4ccccc4CCc4cccc(c43)[C@@H]2C1 (stereo not given in full),15%,x,x,27%,x,x
COc1ccc(Cn2c(CCC(=O)Nc3ccc(CC#N)cc3)nc3cccnc32)cc1,11%,2.6µM*,i,16%,u,u
CCOC(=O)[C@]12CCC=C1N(Cc1ccc(Cl)cc1Cl)C(=O)[C@H](CC(=O)N1CCCCC1)C2,x,u,i,x,u,u
Cc1cc2oc(C(=O)Nc3ccc(S(=O)(=O)Nc4onc(C)c4C)cc3)cc(=O)c2cc1C,x,u,i,x,x,x
O=C(COC(=O)CSc1ccc(F)cc1)NCc1ccco1,11%,u,u,-1%,2%[9.24 µM],-3%
CCC(=O)NC(c1cccs1)c1cc([N+](=O)[O-])c2cccnc2c1O (stereo not given),u,i,i,-4%,u,13µM*
Clc1cccc(C[n+]2cc(-c3ccccc3)n3c2CCC3)c1,-33%,i,9.2µM*,17%,0%,u
O=C(O)c1cccc(Nc2nc3ccccc3nc2NS(=O)(=O)c2ccccc2)c1,1%,i,i,14%,1%,-1%
Cc1ccc2c(c1)ncc[n+]2CC(=O)c1ccc(Cl)cc1Cl,x,i,i,x,x,x
CCN(CC)S(=O)(=O)c1ccc2c(c1)N(CC(=O)Nc1ccc(F)cc1F)C(=O)C1CCCN21 (stereo not given),x,i,i,x,x,x
COc1cc2c(C(=O)N3CCN(c4cccc(Cl)c4)CC3)cn(C)c(=O)c2cc1OC,u,u,u,u,u,12µM*
COc1ccc(S(=O)(=O)N2CCCCC2)cc1NC(=O)c1ccco1,-1%,i,i,0%,-11%,-1%
Cc1nn2c(-n3ccnc3)c3c(nc2c1-c1ccccc1)CCC3,-4%,u,i,-1%,-1%,1%
Cc1ccc([C@H]2C[C@H](O)[C@@H](n3cc(C4CC4)nn3)CN2CC2CCCCC2)cc1,x,i,i,x,-4%,22%
COc1cccc(C(O)c2ncc(-c3ccccc3)[nH]2)c1 (stereo not given),x,i,i,x,15%,7%
O=C(Cn1c(COc2ccccc2)nc2ccccc21)Nc1cc(Cl)cc(Cl)c1,-2%,i,i,12µM*,u,u
COc1ccccc1C(=O)NC(=O)Nc1ccc(-n2nc(C(F)(F)F)cc2C(F)(F)F)cc1,x,i,i,x,x,x
Cn1c(=O)oc2cc(S(=O)(=O)N3CCCC(C(=O)NCCc4ccc(Cl)cc4)C3)ccc21 (stereo not given),x,i,i,x,x,x
O=C1C2C3C=CC(C3=C(c3ccccc3)c3ccccc3)C2C(=O)N1CCO (stereo not given),-3%,21µM*,i,3%,8%,0%
COc1cc2c(C#N)c(N3CCCCC3)nc(N)c2c(N)n1,-3%,8.2µM*,u,u,u,u
CCOc1ccc(C(=O)NC2C(=O)N3C(C(=O)O)=C(COC(C)=O)CSC23)cc1OCC (stereo not given),-9%,i,i,16µM*,-2%,-6%
SMILES,SW480 rereplic,KB-V1 MDR tox,KB-3-1 cytotox,MCF10A rereplic,HT1080-NT tox,HT1080 IDH1KD tx
CCC(=O)OCc1cc(=O)n2nc(C3CC3)sc2n1,x,i,i,x,x,x
NC(=O)c1ccc(Nc2nc(C(N)COCc3ccccc3)cs2)cc1 (stereo not given),x,i,i,x,-1%,2%
O=[N+]([O-])c1ccc(C=C2c3ccccc3-c3ccccc32)cc1,x,u,i,x,x,x
CN(C)S(=O)(=O)c1cccc(-c2nn(-c3ccccc3)cc2/C=C2\SC(=S)NC2=O)c1,-2%,u,u,u,u,10µM*
O=C1CCCc2cc(S(=O)(=O)NCC3CCC(C(=O)NCc4ccccc4Cl)CC3)ccc2N1 (stereo not given),x,i,i,x,x,x
COc1ccccc1NC(=O)CC(c1cc(OC)c(OC)c(OC)c1)N1Cc2ccccc2C1=O (stereo not given),x,i,i,x,x,x
O=[N+]([O-])c1ccc(N/N=C/c2cn(-c3ccccc3)nc2-c2ccccc2)cc1,10µM*,u,i,1.6µM*,u,u
COc1ccccc1OCCN1CSC(=S)N(C)C1,2.6µM*,u,5.2µM*,7.3µM*,9.2µM*,7.3µM*
COC1(OC)C=CC(=O)C=C1NC(=O)c1ccccc1OC(C)=O,u,u,u,4.1µM*,x,x
CC(=O)C1=C(O)CCC1=NCCc1ccccc1,u,i,i,21µM*,13%,11%
Cc1ccc(CNCC(O)(c2ccccc2)c2ccccc2)cc1,-12%,i,i,1%,-6%,-11%
CC(=O)NC(=S)Nc1ccc(-c2nc3ccc(C)cc3s2)cc1,-5%,i,i,6%,5%,2%
COC(=O)[C@]12CCCCC=C1N(Cc1ccco1)C(=O)[C@H](CC(=O)NCc1cccc3ccccc13)C2,x,i,u,x,-6%,-13%
Cc1ccc(N2CCN(C3=NC(=O)C(Cc4ccccc4)S3)CC2)cc1 (stereo not given),1%,u,i,-3%,7%,11%
O=[N+]([O-])c1ccc(N/N=C/c2cccc(O)c2O)cc1,u,i,u,23µM*,u,u
Cc1cn([C@H]2C[C@H](O)[C@@H](/C=C/C(=O)NCCc3ccc4c(c3)OCO4)O2)c(=O)[nH]c1=O,x,i,i,x,14%,25%
O=C(O)COc1ccc(C(=O)c2ccccc2)cc1,-24%,i,i,-3%,0%,5%
COc1ccc(C)cc1S(=O)(=O)N1CCCC(C(=O)NCc2ccccn2)C1 (stereo not given),2%,u,i,5%,2%,-8%

# Compound activity (PubChem)
